A selection: hits, their analogues and other compounds. The true share with any hit is near 18%.
DT40 TDP1 CPT = qHTS for Inhibitors of human tyrosyl-DNA phosphodiesterase 1 (TDP1): qHTS in cells in presence of CPT; chicken DT40 Tdp1-/-;hTDP1 cells + 20 nM CPT, ATP luminescence, 48 h; Potency, µM (doses to about 46.2 µM), without a hit: at the top dose activity change, negative = growth inhibition, hits mostly inhibitors; 12% of 420,000 active; AID 686979, 2013; further: potency means the concentration at half of the fitted maximal effect; on the % scale 0 is the no-effect control and ±100 the full control effect; nearly all actives have a fitted effect of over 55% in size
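Cell growth measured by CellTiter-Glo luminescence after a minimum 48 h, 37 C compound exposure with 20 nM CPT in Tdp1-knockout DT40 cells stably expressing hTDP1, seeded 400/well; qHTS titration format.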
TGFb inhibitor = qHTS for Inhibitors of TGF-b | HepG2 CAGA-GFP TGF-b/SMAD3 reporter, GFP fluorescence, 18 h; TGF-beta stimulated, 500 pg/mL final | AID 588855, 2011 | Potency, µM (doses to about 46.1 µM), inactives show top-dose activity, negative = inhibition, usual class: inhibitors | 1.2% of 410,000 active; further: potency means the concentration at half of the fitted maximal effect; on the % scale 0 is the no-effect control and ±100 the full control effect; nearly all actives have a fitted effect of over 65% in size
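GFP signal (ex488/em500-530) from TGF-beta-stimulated HEPG2 CAGA-GFP cells, 500 pg/mL final, 18 h at 37 degrees C in DMEM plus 1% FBS, normalized to unstimulated and DMSO-stimulated controls.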
DT40 TDP1 no CPT = qHTS for Inhibitors of human tyrosyl-DNA phosphodiesterase 1 (TDP1): qHTS in cells in absence of CPT. DT40 Tdp1-/- hTDP1 cells, no CPT, ATP luminescence, 48 h. Potency, µM (doses to about 46.2 µM), inactives show top-dose activity change, negative = growth inhibition, hits mostly inhibitors. 15% of 420,000 active; further: potency means the concentration at half of the fitted maximal effect; on the % scale 0 is the no-effect control and ±100 the full control effect; nearly all actives have a fitted effect of over 55% in size
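DT40 Tdp1-/-;hTDP1 cells, no CPT (DMSO vehicle only), 400 cells/well; compounds pin-transferred; ≥48 hr, 37 °C; CellTiter-Glo 30 min RT dark, luminescence read.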
IL-1B inflam inh = qHTS for Inhibitors of Inflammasome Signaling: IL-1-beta AlphaLISA Primary Screen | AID 743279, 2014 | activity change, % at 57.5 µM | 4.7% of 360,000 active | THP-1 LPS/ATP IL-1B secretion, AlphaLISA, 16 h; active compounds read low; in the data active means activity change below about -50%; inconclusive means mostly about -30% to -49%; further: on the % scale 0 is the no-effect control and ±100 the full control effect
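THP-1 cells pretreated 1 hr with compounds (up to 57.5 uM final), then stimulated with LPS (250 ng/mL final) plus ATP (1.25 mM final); secreted IL-1B measured by AlphaLISA after 16 hr, decreased signal indicating inhibition.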
TDP1 block = qHTS Assay for Inhibitors of Tyrosyl-DNA Phosphodiesterase (TDP1); recombinant TDP1, AlphaScreen DNA substrate cleavage; Potency, µM (doses to about 130 µM), for the others: at the highest dose activity change, negative = inhibition, actives largely listed as inhibitors; 0.28% of 350,000 active; AID 485290, 2010; further: potency means the concentration at half of the fitted maximal effect; on the % scale 0 is the no-effect control and ±100 the full control effect; nearly all actives have a fitted effect of over 40% in size
Target sequence (Q9NUW8 whole entry, looked up): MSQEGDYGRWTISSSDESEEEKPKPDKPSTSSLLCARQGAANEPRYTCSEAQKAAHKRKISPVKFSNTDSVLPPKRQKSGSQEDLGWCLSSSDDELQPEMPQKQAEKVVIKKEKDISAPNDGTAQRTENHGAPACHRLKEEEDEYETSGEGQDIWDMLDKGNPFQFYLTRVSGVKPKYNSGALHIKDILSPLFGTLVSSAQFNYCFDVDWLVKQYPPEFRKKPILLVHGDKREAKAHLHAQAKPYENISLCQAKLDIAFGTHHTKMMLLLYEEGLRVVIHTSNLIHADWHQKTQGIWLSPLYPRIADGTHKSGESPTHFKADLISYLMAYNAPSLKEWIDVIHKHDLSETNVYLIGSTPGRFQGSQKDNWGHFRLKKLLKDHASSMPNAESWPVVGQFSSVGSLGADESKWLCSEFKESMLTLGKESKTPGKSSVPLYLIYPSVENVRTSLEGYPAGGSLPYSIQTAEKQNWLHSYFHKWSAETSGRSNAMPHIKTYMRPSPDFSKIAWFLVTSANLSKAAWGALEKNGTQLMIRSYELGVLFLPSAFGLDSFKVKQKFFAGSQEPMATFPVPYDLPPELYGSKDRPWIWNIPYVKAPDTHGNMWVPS
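Compounds were preincubated with Tdp1 (1 nM final) for 15 min at room temperature before substrate (15 nM final) started a 5 min reaction; beads (10 ug/ml final) were then added for 10 min before AlphaScreen detection.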
HepG2 viability = qHTS for Inhibitors of TGF-b: Cytotox Counterscreen; HepG2 CAGA-GFP viability, ATP luminescence, 18 h; Potency, µM (series often up to 46.1 µM), for the others: top-dose activity change, negative = cytotoxicity, most hits filed as cytotoxic; 0.76% of 410,000 active; AID 588856, 2011; further: potency means the concentration at half of the fitted maximal effect
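HepG2 CAGA-GFP cells (1000/well, DMEM with 1% FBS) received compound, then TGF-beta at 500 pg/mL final, and were incubated 18 hours at 37 degrees C. Viability was read by CellTiter-Glo luminescence. Media-only wells were set as complete cell-killing and DMSO as no toxicity.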
The depositor's hits bear a star; u = inconclusive; x = no result shown; [ ] = remark or other dose. Unless noted, the call rests on the fitted dose curve; in most records, active means well fitted curve in the direction sought with a large enough effect; inconclusive means small, poorly fitted or top-dose-only effect, or another doubt; inactive means no such curve, though single readings can be large; an effect the other way counts as inactive or inconclusive.

SMILES	DT40 TDP1 CPT	TGFb inhibitor	DT40 TDP1 no CPT	IL-1B inflam inh	TDP1 block	HepG2 viability
C[C@@H]1CN([C@H](C)CO)C(=O)CCCn2nncc2CO[C@H]1CN(C)S(=O)(=O)c1ccc(C#N)cc1	6%	20%	-5%	-6	x	30%
Cn1sccc1=O	2.9µM*	-22%	2.9µM*	-53*	x	-8%
CCc1ccc(-c2nc3c(=O)n(C)c(=O)nc-3n(CC)n2)cc1	2.8µM*	0.89µM*	2.8µM*	x	2%	1.3µM*
NC(=O)CC(NC(=O)Cc1ccc(Br)cc1)c1ccc(N2CCC(N3CCCCC3)CC2)c([N+](=O)[O-])c1 (stereo unspecified)	2%	-32%	-8%	-4	x	2%
COc1ccc(NS(=O)(=O)c2ccc(C)c(C(=O)NCC(c3ccco3)N3CCCCC3)c2)cc1 (stereo unspecified)	u	21%	u	-6	1%	-14%
Cc1ccc(C)c(S(=O)(=O)Nc2ccc(C(=O)N3CCCCC3)cc2)c1	u	7%	u	-3	3%	-11%
Clc1ccc(Cn2c(CN3CCCC3)nc3ccccc32)cc1	u	x	7.2µM*	x	6%	x
CC1=C/C(=N\NC(=S)NCc2ccccc2)CC1	1.5µM*	-9%	1.3µM*	11	0%	-30%
Cc1cccc(C)c1Nc1sc(C(=O)c2ccccc2)c(N)c1S(=O)(=O)c1ccccc1	4.6µM*	u	3.7µM*	x	0%	-1%
Cc1ccc(C(=O)NC2(C(F)(F)F)N=C(c3ccccc3)N(C3CCCCC3)C2=O)cc1 (stereo unspecified)	u	-23%	u	x	6%	-29%
CCOc1ccc(NC(=O)C(=O)NCCN2CCN(S(=O)(=O)c3ccc(C)cc3)CC2)cc1	u	9%	9.2µM*	0	2%[0.0935 µM]	23%
O=C(COC(=O)c1cccc(S(=O)(=O)N2CCOCC2)c1)NCCc1ccccc1	9%	-4%	1%	5	0%	2%
COc1ccccc1NC(=O)c1cc2c(=O)n(C)c3ccccc3c2n1C	u	u	15µM*	u	x	-16%
COc1ccccc1CCNc1ncnc2c1nnn2C	-12%	-8%	-28%	x	-5%	-19%
Cc1cc(NCc2ccc(Cl)cc2)n2cnnc2n1	21µM*	x	8.2µM*	x	2%	-21%
O=C(NCc1ccccc1)C(CCc1ccccc1)n1c(=O)c(-c2cc3ccccc3[nH]2)nc2ccccc21 (stereo unspecified)	13µM*	x	9.2µM*	22	x	x
Cc1ccc2c(c1)cc(CN(Cc1cccs1)C(=O)c1ccco1)c1nnnn12	u	0%	16µM*	-29	5%	-20%
C[C@@H]1CN([C@@H](C)CO)S(=O)(=O)c2ccc(-c3ccc(C#N)cc3)cc2O[C@@H]1CN(C)Cc1ccccn1	u	1%	13µM*	-28	x	-17%
CCN1CCCC1CNC(=O)c1cc2c(-c3ccc(Cl)cc3)nn(C)c2s1 (stereo unspecified)	18µM*	u	18µM*	-85*	4%	-48%
CCCCC(=O)NC(c1ccccc1)c1ccc2cccnc2c1O (stereo unspecified)	0.58µM*	u	0.73µM*	137	x	-30%

Source: PubChem
